According to PubChem BioAssay (NCATS):
Results filed as inconclusive are left out. Active and inactive are the calls of the source. Calls come from the whole dose curve; as a rule, active = well fitted cell-killing curve with a large enough effect; inconclusive = small, poorly fitted or top-dose-only effect; inactive = flat fitted curve, though single readings scatter.

Test: Quantitative highthroughput screen to assess conditional lethalithy of P12 Ichikawa cells grown in Human Plasma-Like Medium with dialyzed fetal bovine serum (HPLM+ds) (AID 1963879); note: nearly all actives have a fitted effect of over 35% in size
Conditions: ATP luminescence, 48 h; Potency: viability; series mostly up to 45.8 µM
Procedure, shortened: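 Each medium arm—HPLM with 10% dialyzed FBS, or RPMI1640 with 5 mM glucose and 10% untreated or dialyzed FBS—was screened against an 11-point, 3-fold compound titration for 48 h at 37 °C, with CellTiter-Glo luminescence as endpoint.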
Potency is the fitted concentration of half-maximal effect.

Structure (SMILES)	Potency
CCOC1OC(=O)C[C@H]1NC(=O)[C@@H]1CCCN1C(=O)[C@@H](NC(=O)c1ccc(N)c(Cl)c1)C(C)(C)C (some centres undefined)	1660 nM (active)
Cc1cc(N2CCOCC2)cc2[nH]c(-c3c(NC[C@@H](O)c4cccc(Cl)c4)cc[nH]c3=O)nc12	inactive
CNC(=O)c1cccc(-c2ccc3c(N4CCOC[C@H]4C)nc(N4CCOC[C@H]4C)nc3n2)c1	74.3 nM (active)
COc1cc(OC)c(C=CS(=O)(=O)Cc2ccc(OC)c(NCC(=O)O)c2)c(OC)c1	264 nM (active)
Cc1[nH]c(C=C2C(=O)Nc3ccc(S(=O)(=O)N(C)c4cccc(Cl)c4)cc32)c(C)c1C(=O)N1CCN(C)CC1	18700 nM (active)
CNc1nc(-c2ccc3c(N)n[nH]c3c2)cc(N2C[C@@H](C(=O)NC3CCCCC3)CC[C@@H]2C)n1	23500 nM (active)
CCNC(=O)CCCC=CC[C@@H]1[C@H](C=CC(O)CCc2ccccc2)[C@@H](O)C[C@@H]1O (some centres undefined)	inactive
CON=C(C(=O)N[C@@H]1C(=O)N2C(C(=O)O)=C(CSC(=O)c3ccco3)CS[C@H]12)c1csc(N)n1	inactive
COc1cc(C(C)=O)ccc1OCCCN1CCC(c2noc3cc(F)ccc23)CC1	inactive
CCC(=C(c1ccc(O)cc1)c1ccc(OCCNC)cc1)c1ccccc1	4180 nM (active)
CCOC(=O)C1=C[C@]2(CC)CCCN3CCc4c(n1c1ccccc41)[C@@H]32	inactive
O=C(O)C=Cc1ccc(O)c(O)c1	26400 nM (active)
CCCCCN=C(N)NN=Cc1c[nH]c2ccc(OC)cc12	13200 nM (active)
CC(C)(C)c1[nH]cnc1C=c1[nH]c(=O)c(=Cc2ccccc2)[nH]c1=O	6.1 nM (active)
CC(=O)Nc1sc2c(c1-c1nc3ccccc3s1)CNC2	inactive
O=c1[nH]c(=O)n([C@H]2C[C@@H](O)[C@@H](CO)O2)cc1F	83.3 nM (active)
CC(=O)ON=C1C(c2c(O)[nH]c3cc(Br)ccc23)=Nc2ccccc21	20900 nM (active)
CCOc1ccccc1N=Nc1c(C)[nH]n(-c2nc(-c3ccccc3)cs2)c1=O	16600 nM (active)
COC(=O)[C@H](c1ccccc1Cl)N1CCc2sccc2C1	8330 nM (active)
COC(=O)C=CC(=O)OC	935 nM (active)

Structure (SMILES)	Potency
CN[C@H]1[C@@H](O[C@@H]2[C@H](O[C@@H]3[C@@H](O)[C@@H](O)[C@@H](N=C(N)N)[C@@H](O)[C@@H]3N=C(N)N)O[C@H](C)[C@@]2(O)C=O)O[C@@H](CO)[C@@H](O)[C@H]1O	inactive
Cc1ccc(N(CC2=NCCN2)c2cccc(O)c2)cc1	inactive
CC1(C)C(=O)N(CCN2CCC(C(=O)c3ccc(F)cc3)CC2)c2ccccc21	inactive
CC=C(C)C(=O)O[C@H]1C(C)=C[C@]23C(=O)[C@@H](C=C(CO)[C@@H](O)[C@]12O)[C@H]1[C@@H](C[C@H]3C)C1(C)C	inactive
CC(C)OC(=O)[C@H](C)N[P@](=O)(OC[C@H]1O[C@@H](n2ccc(=O)[nH]c2=O)[C@](C)(F)[C@H]1O)Oc1ccccc1	1320 nM (active)
O=c1[nH]c(=O)n([C@H]2C[C@@H](O)[C@@H](CO)O2)cc1C(F)(F)F	1180 nM (active)
COc1cc2c(cc1O)CCC1C2CC[C@@]2(C)C1CC[C@@H]2O (some centres undefined)	1870 nM (active)
CO[C@@H]1[C@@H](O)[C@H](O)[C@@H](n2c3c(Cl)cccc3c3c4c(c5c6cccc(Cl)c6[nH]c5c32)C(=O)NC4=O)O[C@@H]1CO	296 nM (active)
Cc1c[nH]c(C=C2C(=O)Nc3ccccc32)c1CCC(=O)O	2640 nM (active)
COc1ccc(-c2oc3cc(OC)ccc3c2C(=O)c2ccc(C#N)cc2)cc1	1870 nM (active)
CC(C)N(CC[C@H](c1ccccc1)c1cc(CO)ccc1O)C(C)C	inactive
CC1=C(C)C(=O)C(C(CCCCCC(=O)O)c2ccccc2)=C(C)C1=O (centres undefined)	inactive
COc1ccc2cc3[n+](cc2c1OC)CCc1cc2c(cc1-3)OCO2	18700 nM (active)
COc1cc2c(cc1OC)[C@@H]1Cc3ccc(OC)c(OC)c3CN1CC2	inactive
COc1cc(CNC(=O)CCCCC=CC(C)C)ccc1O	332 nM (active)
COc1nccc(-c2c(-c3ccc(F)cc3)ncn2C2CCNCC2)n1	inactive
COc1cc2nc(N(C)CCCNC(=O)C3CCCO3)nc(N)c2cc1OC (centres undefined)	inactive
N=C(N)c1ccc(OCCCCCOc2ccc(C(=N)N)cc2)cc1	inactive
N#Cc1ccc(COC[C@H]2O[C@@H](n3c(NCc4ccc(Cl)c(Cl)c4)nc4c(N)ncnc43)[C@@H](O)[C@@H]2O)cc1	inactive
